According to PubChem BioAssay AID1159580 (chemical genetic matrix, 2015):
Several values for one entry are separate records, joined by “and”; a condition that tells them apart may be missing. Identical values can stand only once. Out of some 5,500 compounds screened, about 2,000 (36%) were called active. Another 18% or so got no clear call; they are omitted. No stated cut-off is given here; in the data, active means normalized growth mostly below about 0.91 (no sharp cut-off); inconclusive means no clear call, values can overlap the other calls; inactive means mostly above about 0.92. The list shows a part of the results.

Assay: chemical genetic growth profiling, strain panel (AID 1159580);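 further: tested at 20 µM; growth read once vehicle control cultures reached saturation at 30 °C; 1 = growth at the plate median or of vehicle wells; lower values mean less growth of the strain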
Conditions: S. cerevisiae deletion strains, growth OD

Measured: normalized growth

CN(C)[C@@H]1C(=O)C(C(N)=O)=C(O)[C@@]2(O)C(=O)C3=C(O)c4c(O)ccc(Cl)c4[C@@](C)(O)[C@H]3C[C@@H]12
inactive: locus YAL013W, strain DEP1, hits give low values 1.01 | locus YAL021C, strain ccr4, hits give low values 0.956 | locus YAL026C, strain drs2, hits give low values 0.983 | locus YAL030W, strain snc1, hits give low values 0.981 | locus YBL061C, strain skt5, hits give low values 0.98 | locus YBR009C, strain hhf1, hits give low values 0.979 | locus YBR021W, strain FUR4, hits give low values 0.961 | locus YBR023C, strain chs3, hits give low values 0.993 | locus YBR171W, strain sec66, hits give low values 0.979 | locus YBR229C, strain ROT2, hits give low values 1.01 | locus YBR231C, strain swc5, hits give low values 0.986 | locus YBR279W, strain paf1, hits give low values 0.987 | locus YCL011C, strain gbp2, hits give low values 0.967 | locus YCL016C, strain dcc1, hits give low values 0.967 | locus YCL029C, strain bik1, hits give low values 1.02 | locus YCL069W, strain vba3, hits give low values 0.986 | locus YCR088W, strain abp1, hits give low values 0.988 | locus YDL005C, strain med2, hits give low values 0.985 | locus YDL035C, strain GPR1, hits give low values 0.976 | locus YDL040C, strain nat1, hits give low values 0.983 | locus YDL074C, strain BRE1, hits give low values 0.968 | locus YDL101C, strain DUN1, hits give low values 1 | locus YDL185W, strain tfp1, hits give low values 1.01 | locus YDL192W, strain arf1, hits give low values 0.97 | locus YDR001C, strain nth1, hits give low values 0.969 | locus YDR069C, strain doa4, hits give low values 0.947 | locus YDR101C, strain arx1, hits give low values 0.996 | locus YDR137W, strain rgp1, hits give low values 0.957 | locus YDR150W, strain NUM1, hits give low values 1 | locus YDR159W, strain sac3, hits give low values 0.968 | locus YDR162C, strain NBP2, hits give low values 1 | locus YDR195W, strain ref2 0.945 | locus YDR297W, strain sur2, hits give low values 0.991 | locus YDR318W, strain mcm21, hits give low values 1 | locus YDR334W, strain swr1, hits give low values 0.968 | locus YDR335W, strain msn5, hits give low values 0.98 | locus YDR388W, hits give low values 1.01 | locus YDR392W, strain spt3, hits give low values 0.895 | locus YDR502C, strain sam2, hits give low values 1.01 | locus YEL003W, strain gim4, hits give low values 0.973 | locus YEL037C, strain rad23, hits give low values 0.983 | locus YEL061C, strain CIN8 (second series), hits give low values 0.986 | locus YEL061C, strain CIN8, hits give low values 0.996 | locus YER015W, strain faa2, hits give low values 0.977 | locus YER016W, strain bim1, hits give low values 0.984 | locus YER110C, hits give low values 1.01 | locus YER111C, strain swi4, hits give low values 0.977 | locus YER155C, strain BEM2 (second series), hits give low values 0.95 | locus YER155C, strain BEM2, hits give low values 1.02 | locus YER167W, strain BCK2, hits give low values 1.01 | locus YFR010W, strain ubp6, hits give low values 0.972 | locus YGL078C, strain dbp3, hits give low values 0.994 | locus YGL086W, strain mad1, hits give low values 0.981 | locus YGL167C, strain pmr1, hits give low values 0.959 | locus YGL173C, strain kem1, hits give low values 0.985 | locus YGL227W, strain vid30, hits give low values 0.984 | locus YGL240W, strain doc1, hits give low values 0.982 | locus YGL248W, strain PDE1, hits give low values 0.942 | locus YGL253W, strain hxk2, hits give low values 0.974 | locus YGR078C, strain PAC10, hits give low values 0.976 | locus YGR135W, strain pre9, hits give low values 0.994 | locus YGR252W, strain gcn5, hits give low values 1 | locus YHR013C, strain ard1, hits give low values 0.98 | locus YHR027C, strain rpn1, hits give low values 0.981 | locus YHR030C, strain SLT2, hits give low values 1.01 and 1.03 | locus YHR079C, strain IRE1 (second series), hits give low values 1.01 | locus YHR079C, strain IRE1, hits give low values 1.1 | locus YHR094C, strain hxt1, hits give low values 1.01 | locus YHR129C, strain ARP1, hits give low values 0.99 | locus YHR142W, strain chs7, hits give low values 0.986 | locus YHR200W, strain rpn10, hits give low values 0.987 | locus YIL066C, strain RNR3, hits give low values 0.922 | locus YIL073C, strain SPO22, hits give low values 0.976 | locus YIL125W, strain kgd1, hits give low values 0.998 | locus YIR030C, strain dcg1, hits give low values 1.01 | locus YJL092W, strain hpr5, hits give low values 0.971 | locus YJL095W, strain BCK1 (second series), hits give low values 0.971 | locus YJL095W, strain BCK1, hits give low values 0.981 and 1.04 | locus YJL115W, strain asf1, hits give low values 0.96 | locus YJL129C, strain trk1, hits give low values 0.991 | locus YJL134W, strain LCB3, hits give low values 1.01 | locus YJL154C, strain vps35, hits give low values 0.973 | locus YJL164C, strain tpk1, hits give low values 0.961 | locus YJL166W, strain qcr8, hits give low values 0.97 | locus YJL168C, strain set2, hits give low values 1 | locus YJL187C, strain SWE1 (second series), hits give low values 0.988 | locus YJR043C, strain POL32, hits give low values 0.971 | locus YJR066W, strain TOR1, hits give low values 0.972 | locus YJR075W, strain HOC1, hits give low values 1 | locus YKL009W, strain mrt4, hits give low values 1.02 | locus YKL068W, hits give low values 1 | locus YKL085W, strain MDH1 (second series), hits give low values 1.01 | locus YKL085W, strain MDH1, hits give low values 1.01 | locus YKL160W, strain elf1, hits give low values 0.962 | locus YKR001C, strain vps1, hits give low values 0.978 | locus YKR026C, strain gcn3, hits give low values 0.975 | locus YKR091W, strain srl3, hits give low values 0.985 | locus YLL001W, strain dnm1, hits give low values 0.976 | locus YLL026W, hits give low values 0.987 | locus YLL041C, strain sdh2, hits give low values 0.97 | locus YLR027C, strain aat2, hits give low values 0.987 | locus YLR039C, strain RIC1, hits give low values 1.01 | locus YLR058C, strain SHM2, hits give low values 0.998 | locus YLR102C, strain apc9, hits give low values 1.02 | locus YLR113W, strain HOG1, hits give low values 1.05 | locus YLR221C, strain rsa3, hits give low values 0.987 | locus YLR258W, strain gsy2, hits give low values 0.975 | locus YLR262C, strain YPT6 (second series), hits give low values 1.01 | locus YLR262C, strain YPT6, hits give low values 1.03 | locus YLR268W, strain sec22, hits give low values 0.992 | locus YLR320W, strain mms22, hits give low values 0.996 | locus YLR330W, strain CHS5, hits give low values 0.999 | locus YLR342W, strain FKS1 (second series), hits give low values 0.848 | locus YLR342W, strain FKS1, hits give low values 0.989 | locus YLR357W, strain rsc2, hits give low values 0.938 | locus YLR370C, strain arc18, hits give low values 0.96 | locus YLR371W, strain rom2, hits give low values 0.983 | locus YLR384C, strain iki3, hits give low values 0.995 | locus YLR418C, strain cdc73, hits give low values 0.988 | locus YML016C, strain PPZ1, hits give low values 0.998 | locus YML032C, strain rad52, hits give low values 0.988 | locus YML120C, strain ndi1, hits give low values 0.97 | locus YML124C, strain tub3, hits give low values 1.01 | locus YMR058W, strain fet3, hits give low values 0.965 | locus YMR078C, strain ctf18, hits give low values 1 | locus YMR125W, strain sto1, hits give low values 0.944 | locus YMR129W, hits give low values 0.983 | locus YMR205C, strain PFK2, hits give low values 0.989 | locus YMR223W, strain ubp8, hits give low values 0.985 | locus YMR231W, strain pep5, hits give low values 0.99 | locus YMR307W, strain GAS1, hits give low values 0.956 | locus YNL067W, strain RPL9B, hits give low values 0.991 | locus YNL071W, strain lat1, hits give low values 0.989 | locus YNL183C, strain NPR1, hits give low values 0.982 | locus YNL209W, strain ssb2, hits give low values 0.99 | locus YNL233W, strain BNI4, hits give low values 0.974 | locus YNL248C, strain rpa49, hits give low values 0.993 | locus YNL250W, strain rad50, hits give low values 1.01 | locus YNL271C, strain bni1, hits give low values 1.01 | locus YNL298W, strain CLA4, hits give low values 1.03 | locus YNL307C, strain MCK1, hits give low values 1.01 | locus YNL322C, strain KRE1 (second series), hits give low values 0.983 | locus YNR049C, strain mso1, hits give low values 0.968 | locus YNR052C, strain pop2, hits give low values 0.997 | locus YOL006C, strain TOP1, hits give low values 0.768 | locus YOL012C, strain htz1 1.03 | locus YOL147C, strain pex11, hits give low values 1.02 | locus YOR001W, strain rrp6, hits give low values 0.978 | locus YOR061W, strain CKA2, hits give low values 0.988 | locus YOR069W, strain VPS5, hits give low values 1 | locus YOR070C, strain gyp1, hits give low values 0.98 | locus YOR080W, strain dia2, hits give low values 0.974 | locus YOR083W, strain WHI5, hits give low values 0.952 | locus YOR106W, strain vam3, hits give low values 0.929 | locus YOR136W, strain idh2, hits give low values 1.03 | locus YOR144C, strain elg1, hits give low values 1.01 | locus YOR184W, strain ser1, hits give low values 1.02 | locus YOR231W, strain MKK1, hits give low values 1.05 | locus YOR265W, strain rbl2, hits give low values 0.989 | locus YOR270C, strain vph1, hits give low values 0.991 | locus YOR290C, strain snf2, hits give low values 0.941 | locus YOR316C, strain cot1, hits give low values 1.01 | locus YPL051W, strain arl3, hits give low values 0.984 | locus YPL055C, strain LGE1, hits give low values 0.96 | locus YPL078C, strain atp4, hits give low values 0.958 | locus YPL106C, strain sse1, hits give low values 0.929 | locus YPL240C, strain hsp82, hits give low values 0.981 | locus YPL241C, strain CIN2, hits give low values 0.997 | locus YPL256C, strain CLN2, hits give low values 1.03 | locus YPR119W, strain clb2, hits give low values 1.02 | locus YPR141C, strain kar3, hits give low values 1.01 | locus YPR163C, strain tif3, hits give low values 0.995 | locus YPR167C, strain met16, hits give low values 1.01 | strain wtn01, hits give low values 0.979
